Screening data as filed in PubChem BioAssay.
ADAM17 inh: ADAM17 inhibitors, primary screen, biochemical, QFRET | 370,000 tested, 0.83% active | recombinant ADAM17, EDANS/DABCYL FRET peptide cleavage | inhibition, % at 6.95 µM | Disintegrin and metalloproteinase domain-containing protein 17 (Homo sapiens), P78536 | AID 720648, 2013;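 active = inhibition above the mean of compounds lying between control limits plus 3 SD, set per campaign, cut at about 8.5% in these data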;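 note: 0% = DMSO-only wells as the low control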
NPR2 activator: human GC-B receptor activators, primary screen, HEK293 GC-B cells, cGMP TR-FRET, EC30 CNP; Atrial natriuretic peptide receptor 2 (Homo sapiens), P20594; 0% at EC30 CNP, 100% saturating CNP; activation, % at 10 µM; 370,000 tested, 0.11% active; AID 1920062, 2024;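 active = activation at 10 µM reaching about 35% in either raw or pattern-adjusted values, limit read from the data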
NPR1 activator: GC-A stimulated cGMP production enhancers – HEK293 GC-A cells, cGMP TR-FRET, EC30 ANP, primary screen. activation, % at 10 µM. Atrial natriuretic peptide receptor 1 (Homo sapiens), P16066. 0% at EC30 ANP, 100% saturating ANP. 370,000 tested, 0.14% active; in the data active = activation above about 40%
FAS TE block: FAS thioesterase domain inhibitors, primary screen, biochemical, fluorescence intensity, uHTS; recombinant FAS-TE, OMFH fluorogenic substrate, fluorescence endpoint; inhibition, % at 15 µM; 360,000 tested, 0.67% active;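 active = compounds whose normalised, plate-corrected inhibition of enzyme fluorescence in the single-dose primary screen is 50% or more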;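 note: 0% = DMSO with enzyme and 100% = substrate without enzyme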
ADAM10 inh: human ADAM10 inhibitors, primary screen, biochemical, QFRET, HTS; AID 720582, 2013; inhibition, % at 7 µM; 370,000 tested, 0.62% active; recombinant ADAM10, EDANS/DABCYL FRET peptide cleavage, 3 h;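 active = inhibition above a per-campaign cutoff equal to the mean of compounds falling between control-based bounds plus 3 SD, cut at about 20% in these data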;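 note: 0% = DMSO wells while the 100% control is not disclosed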
ADAM10 counter: ADAM10 inhibitors, counter-screen for ADAM17 exosite inhibitor project, biochemical, FRET, human ADAM10. recombinant ADAM10, EDANS/DABCYL FRET peptide cleavage, 3 h. 2,900 tested, 47% active. inhibition, % at 6.95 µM. shares compounds with ADAM17 inh;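 active = mean inhibition over the triplicate runs exceeds the activity threshold set in the earlier primary screen, cut at about 20% in these data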;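 note: 0% = DMSO wells and 100% = marimastat wells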
ADAM17 confirm: ADAM17 inhibitors, hit retest, confirmation, biochemical, QFRET peptide cleavage | recombinant ADAM17, EDANS/DABCYL QFRET peptide cleavage | 2,900 tested, 65% active | inhibition, % at 6.95 µM | AID 743257, 2014 | shares compounds with ADAM17 inh;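 active = mean inhibition across replicates above the hit cutoff set in the primary screen, cut at about 8.5% in these data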;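 note: 0% = DMSO wells and 100% = marimastat wells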
* = called active by the depositor; i = inactive; nt = no result shown. A selection: hits, their analogues and other compounds. The true share with any hit is near 2%.

SMILES | ADAM17 inh | NPR2 activator | NPR1 activator | FAS TE block | ADAM10 inh | ADAM10 counter | ADAM17 confirm
Cc1ccc(C)c(S(=O)(=O)N(C)Cc2cccs2)c1 | 8.8* | 0 | -3 | 19 | -1 | 23* | 12*
Cc1ccc(S(=O)(=O)Nc2cc(=O)[nH]c(SCc3ccc(Cl)cc3)n2)cc1 | 12* | -1 | -2 | 16 | 16 | 20* | 17*
O=C(CCn1nnc(-c2cccs2)n1)N1CCCC1 | 1 | -3 | 3 | nt | -3 | nt | nt
NC(=O)C1CCN(c2ncccc2[N+](=O)[O-])CC1 | -4 | -1 | 3 | -2 | 2 | nt | nt
CSCCC(NS(=O)(=O)c1cccc(C(F)(F)F)c1)C(=O)N(C)CCOc1ccc(Cl)cc1 (centres undefined) | 11* | -8 | -7 | 29 | 17 | 41* | 21*
O=C(CNC(=O)/C(=C\c1ccc(Br)cc1)NC(=O)c1ccccc1)OCc1ccccc1 | 10* | -8 | 1 | 15 | 12 | 22* | 6
COC(=O)c1cc(-c2cc(Cl)ccc2OC)c(=O)n2c1CCC2 | -3 | 1 | 2 | nt | -14 | nt | nt
CC(=O)Oc1ccc(N2C(=O)C3C4C=CC(O4)C3C2=O)cc1 (centres undefined) | 9.8* | 4 | 5 | -7 | -2 | 19 | 17*
Nc1ccc(N=Nc2ccccc2)c2cccnc12 | 9.5* | -12 | -2 | 23 | 16 | 25* | 14*
CN(CCO)c1ccc2c(c1)Oc1ccccc1CN(Cc1cn(Cc3ccc(C(F)(F)F)cc3)nn1)S2(=O)=O | 4 | 0 | -1 | nt | 5 | nt | nt
COc1ccc(CN2C(=O)N3Cc4ccc(C)cc4C3CS2(=O)=O)cc1 (centres undefined) | 2 | 4 | 1 | nt | 3 | nt | nt
CN(C)c1ccc(C(CNS(=O)(=O)c2ccc3ccccc3c2)c2c[nH]c3ccccc23)cc1 (centres undefined) | 9.1* | 3 | -3 | 32 | 19 | 26* | 20*
COc1ccc(S(=O)(=O)N(C)Cc2cccs2)cc1Br | 4 | 3 | -2 | 23 | 13 | nt | nt
O=C(NC1=NCCS1)c1cc(-c2cccc(Br)c2)nc2ccccc12 | 9.1* | -3 | 6 | 5 | 15 | 14 | 9.3*
C=CCN1[C@H](C#N)[C@@H](c2ccc(C#Cc3ccccc3OC)cc2)[C@H]1CO | -22 | 10 | 13 | nt | -74 | nt | nt
Cc1onc(C(=O)N2CCN(C(c3ccc(F)cc3)c3ccc(F)cc3)CC2)c1[N+](=O)[O-] | 3 | -4 | -3 | nt | 10 | nt | nt
CCC1CCC2(CC1)NC(=O)N(CC(=O)c1c(C)[nH]c3ccccc13)C2=O (centres undefined) | 8.9* | 1 | -1 | 11 | 18 | 4 | 8
Cc1ccccc1N=Nc1ccc(O)c2ncccc12 | 0 | 3 | 2 | 7 | 6 | nt | nt
COc1ccc(C2=NN(C(=O)CSC3=NN4CCCC(=O)N=C4S3)C(c3cccc(OC)c3OC)C2)cc1 (centres undefined) | 10* | -7 | 0 | 12 | 13 | -3 | 0
CC1=Nc2cc(C(=O)NCCN3CCOCC3)ccc2Sc2c(C)ccc(C)c21 | 9.3* | -4 | -2 | -2 | 1 | -15 | 0
COc1ccc(CCNC(=O)c2ccc3c(c2)ncn3C2CCCCC2)cc1 | 3 | -7 | 1 | nt | 8 | nt | nt
CSCCC(NS(=O)(=O)c1cccc(C(F)(F)F)c1)C(=O)N1CCN(C(=O)c2ccco2)CC1 (centres undefined) | -1 | 2 | 0 | -2 | -11 | nt | nt
Cc1ccc(OCc2nnc(SCC(=O)Nc3cccc4ccccc34)n2Cc2ccco2)cc1 | 10.0* | 2 | -3 | nt | 17 | 39* | 19*
COc1ccc(-n2c(SCC(=O)Nc3cc(C)on3)nc3c(c2=O)SCC3)cc1 | 0 | 1 | 5 | -5 | 1 | nt | nt
COc1ccc(CNC(=O)CCNS(=O)(=O)c2ccc3[nH]c(=O)oc3c2)cc1 | 2 | 5 | 4 | nt | 4 | nt | nt
SMILES | ADAM17 inh | NPR2 activator | NPR1 activator | FAS TE block | ADAM10 inh | ADAM10 counter | ADAM17 confirm
Cc1cc(C)cc(NC(=O)OC2CC3CC2[C@H]2CCCCN2[C@H]3Cc2ccccc2)c1 (some centres undefined) | -3 | -2 | -9 | nt | -2 | nt | nt
COC(=O)[C@]12C[C@H](CC(=O)NCC34CC5CC(CC(C5)C3)C4)C(=O)N(Cc3ccc(Cl)cc3Cl)C1=C[C@H](C(C)(C)C)O[C@@H]2C | -1 | 5 | -1 | nt | -1 | nt | nt
CC(=O)Oc1ccc(N2C(=O)CCC2=O)cc1 | -2 | 5 | 2 | -8 | -2 | nt | nt
CN(C)c1ccc(C(CN)c2c[nH]c3ccccc23)cc1 (centres undefined) | -4 | -8 | -10 | -35 | -3 | nt | nt
O=C(CSc1nnc(COc2ccc(Cl)cc2)n1Cc1ccco1)Nc1ccc(OCc2ccccc2)cc1 | 4 | 8 | -1 | nt | 7 | nt | nt
Cc1ccc(SC[C@H](CC(C)C)N2CCN(CCc3ccccc3)CCC2=O)cc1 | -1 | 0 | -2 | 30 | 11 | nt | nt
O=C(CSc1nnc(COc2ccc(Cl)cc2)n1Cc1ccco1)Nc1cccc2ccccc12 | 9.3* | -4 | -6 | nt | 16 | 36* | 18*
O=c1cc(NS(=O)(=O)c2ccccc2)nc(SCc2c(Cl)cccc2Cl)[nH]1 | 5 | 1 | 1 | -3 | 9 | nt | nt
COc1ccc(OC)c(-c2csc(NC(=O)CSc3ccc(Br)cc3)n2)c1 | 3 | -6 | 2 | 21 | 4 | nt | nt
Cc1cc(O)cc(=O)n1-c1cc(F)c(F)c(F)c1 | -5 | 2 | -1 | nt | -11 | nt | nt
COC(=O)c1ccc(CSc2nc3c(c(=O)n2-c2ccc(C)cc2)SCC3)o1 | 12* | -3 | 4 | 24 | 19 | 12 | 6
CC(=O)Nc1ccc(SC[C@H](CC(C)C)N2CCN(CCc3ccccc3)CCC2=O)cc1 | 9.0* | -1 | -1 | -5 | 6 | -9 | -1
COC(=O)[C@H](C(C)C)N(CCc1cn(Cc2ccccc2)nn1)S(=O)(=O)c1ccccc1Br | 6 | 4 | 0 | nt | 8 | nt | nt
O=C(Nc1ccc(N2CCN(C(=O)c3cccs3)CC2)c(Cl)c1)c1ccco1 | 9.0* | 3 | 5 | 12 | 3 | 5 | 9
